PubChem BioAssay (NCATS)
Results filed as inconclusive are left out. The source made the active and inactive calls. The call rests on the fitted dose curve; in most records, active means well fitted curve in the direction sought with a large enough effect; inconclusive means small, poorly fitted or top-dose-only effect, or another doubt; inactive means no such curve, though single readings can be large; an effect the other way counts as inactive or inconclusive.

Columns and labels:
HaCat [1] = experiment: Cytotoxic Profiling of Annotated Libraries Using Quantitative High-Throughput Screening (AID 1296008); conditions: Five cell lines viability, CellTiter-Glo ATP luminescence, 48-72 h; max response: stronger effect = lower value; further: nearly all actives have a fitted effect of over 60% in size
Summary of the method: (§1)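 Cytotoxicity was measured as CellTiter-Glo ATP luminescence, read after 10 min at room temperature. Compound treatment of the cells lasted 48 or 72 hr at 37 degrees Celsius in a qHTS format.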

KB-3-1 = experiment: as above; conditions: Five cell lines viability, CellTiter-Glo ATP luminescence, 48-72 h; max response: stronger effect = lower value
Summary of the method: as §1

NIH3T3 [2] = experiment: as above; conditions: Five cell lines viability, CellTiter-Glo ATP luminescence, 48-72 h; max response: stronger effect = lower value
Summary of the method: as §1

MCC-13 = experiment: qHTS assay to identify novel small-molecules to repurpose for Merkel cell carcinoma treatment (AID 1296009); conditions: MCC and control cell lines, CellTiter-Glo viability, 72 h; series mostly up to 46 µM; further: nearly all actives have a fitted effect of over 60% in size
Summary of the method: (§2)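 Cell viability, measured as CellTiter-Glo luminescence, was normalized between DMSO and no-cell wells. The cells had been exposed to 8- or 11-point compound dilutions for 72 hr at 37 degree celsius.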

MCC-26 = experiment: as above; conditions: MCC and control cell lines, CellTiter-Glo viability, 72 h; series mostly up to 46 µM
Summary of the method: as §2

MKL-1 = experiment: as above; conditions: MCC and control cell lines, CellTiter-Glo viability, 72 h; series mostly up to 46 µM
Summary of the method: as §2

MKL-2 = experiment: as above; conditions: MCC and control cell lines, CellTiter-Glo viability, 72 h; series mostly up to 46 µM
Summary of the method: as §2

UISO = experiment: as above; conditions: MCC and control cell lines, CellTiter-Glo viability, 72 h; series mostly up to 46 µM
Summary of the method: as §2

WaGa = experiment: as above; conditions: MCC and control cell lines, CellTiter-Glo viability, 72 h; series mostly up to 46 µM
Summary of the method: as §2

C33A = experiment: Primary qHTS to identify gynecologic anti-cancer compounds using libraries of approved drugs and bioactive compounds (AID 1345084); conditions: Gynecologic cancer cell panel viability, ATPlite luminescence, 48 h; series mostly up to 57.5 µM; further: nearly all actives have a fitted effect of over 55% in size
Summary of the method: (§3)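 Luminescence from the ATPlite ATP-monitoring reagent indicates viable cell number; lower signal means cytotoxicity. Cells received compound 16 h after seeding and were exposed for 48 h across five concentrations.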

CAOV3 = experiment: as above; conditions: Gynecologic cancer cell panel viability, ATPlite luminescence, 48 h; series mostly up to 57.5 µM
Summary of the method: as §3

CASKI = experiment: as above; conditions: Gynecologic cancer cell panel viability, ATPlite luminescence, 48 h; series mostly up to 57.5 µM
Summary of the method: as §3

Es-2 = experiment: as above; conditions: Gynecologic cancer cell panel viability, ATPlite luminescence, 48 h; series mostly up to 57.5 µM
Summary of the method: as §3

HeLa = experiment: as above; conditions: Gynecologic cancer cell panel viability, ATPlite luminescence, 48 h; series mostly up to 57.5 µM
Summary of the method: as §3

Hek293T = experiment: as above; conditions: Gynecologic cancer cell panel viability, ATPlite luminescence, 48 h, control line for the selectivity index; series mostly up to 57.5 µM
Summary of the method: as §3

JEG-3 = experiment: as above; conditions: Gynecologic cancer cell panel viability, ATPlite luminescence, 48 h; series mostly up to 57.5 µM
Summary of the method: as §3

NIH3T3 [3] = experiment: qHTS assay to identify novel small-molecules to repurpose for Merkel cell carcinoma treatment (AID 1296009); conditions: MCC and control cell lines, CellTiter-Glo viability, 72 h; at 44.8 µM (top of the series) unless noted; further: nearly all actives have a fitted effect of over 60% in size
Summary of the method: as §2

HACAT [4] = experiment: as above; conditions: MCC and control cell lines, CellTiter-Glo viability, 72 h; at 44.8 µM (top of the series) unless noted
Summary of the method: as §2
On the % scale 0 is the no-effect control and ±100 the full control effect; potency means the concentration at half of the fitted maximal effect.

CC[C@@]1(O)C(=O)OCc2c1cc1n(c2=O)Cc2cc3ccccc3nc2-1
active: Potency (HaCat [1]) 0.0469 µM | Potency (KB-3-1) 0.469 µM | Potency (NIH3T3 [2]) 0.148 µM | Potency (MCC-13) 0.0264 µM | Potency (MCC-26) 0.0743 µM | Potency (MKL-1) 0.0332 µM | Potency (MKL-2) 0.0743 µM | Potency (UISO) 0.0296 µM | Potency (WaGa) 0.0209 µM

COC(=O)c1cncn1C(C)c1ccccc1 (stereo not drawn)
inactive: max response (HaCat [1]) -2.03% | max response (KB-3-1) -9.65% | max response (NIH3T3 [2]) 3.22% | Potency (MCC-13) | Potency (MCC-26) | Potency (MKL-1) | Potency (MKL-2) | Potency (UISO) | Potency (WaGa) | Potency (C33A) | Potency (CAOV3) | Potency (CASKI) | Potency (Es-2) | Potency (HeLa) | Potency (Hek293T) | Potency (JEG-3)

CC(C)(O)C(=O)Nc1ccc([N+](=O)[O-])c(C(F)(F)F)c1
inactive: max response (HaCat [1]) -2.45% | max response (KB-3-1) -3.83% | outcome (NIH3T3 [2]) | Potency (MCC-13) | Potency (MCC-26) | Potency (MKL-1) | outcome (NIH3T3 [3]) | Potency (UISO)

Nc1c(Cl)c(Cl)c(Cl)c(Cl)c1Cl
inactive: max response (HaCat [1]) -3.9% | max response (KB-3-1) -13% | max response (NIH3T3 [2]) 2.9% | Potency (MCC-13) | Potency (MCC-26) | Potency (MKL-1) | Potency (MKL-2) | Potency (UISO) | Potency (WaGa) | Potency (C33A) | Potency (CAOV3) | Potency (CASKI) | Potency (Es-2) | Potency (HeLa) | Potency (Hek293T) | Potency (JEG-3)

CC(C)[C@]12O[C@H]1[C@@H]1O[C@]13[C@]1(O[C@H]1C[C@H]1C4=C(CC[C@@]13C)C(=O)OC4)[C@@H]2O
active: Potency (HaCat [1]) 0.13 µM | Potency (KB-3-1) 0.0651 µM | Potency (NIH3T3 [2]) 0.092 µM | Potency (C33A) 0.708 µM | Potency (CASKI) 0.199 µM | Potency (Es-2) 0.1 µM | Potency (HeLa) 0.158 µM

CCN1CCN(C(=O)Cc2ccc(Nc3ncc(F)c(Nc4ccc(C(=O)Nc5ccccc5Cl)cc4)n3)cc2)CC1
inactive: Potency (MCC-26) | Potency (C33A) | Potency (CASKI) | Potency (JEG-3)
active: Potency (HaCat [1]) 8.2 µM | Potency (KB-3-1) 1.84 µM | Potency (NIH3T3 [2]) 20.6 µM | Potency (MKL-2) 9.35 µM | Potency (HeLa) 8.91 µM | Potency (Hek293T) 25.1 µM

S=C(NC1CCCCC1)N1CCC(c2cnc[nH]2)CC1
inactive: max response (HaCat [1]) -12.4% | max response (KB-3-1) -10.7% | max response (NIH3T3 [2]) -20.5% | Potency (C33A) | Potency (CAOV3) | Potency (CASKI) | Potency (Es-2) | Potency (HeLa) | Potency (Hek293T) | Potency (JEG-3)

C[C@]12CCC(=O)C(O)=C1CC[C@@H]1[C@H]3CCC(=O)[C@@]3(C)CC[C@@H]12
inactive: max response (HaCat [1]) -3.05% | max response (KB-3-1) 3.15% | max response (NIH3T3 [2]) 4.69% | Potency (MCC-13) | Potency (MCC-26) | Potency (MKL-1) | Potency (MKL-2) | Potency (UISO) | Potency (WaGa)

O=[N+]([O-])c1c2ccccc2cc2ccccc12
inactive: max response (HaCat [1]) 3.41% | max response (KB-3-1) -16.7% | max response (NIH3T3 [2]) -10.2% | Potency (MCC-13) | Potency (MCC-26) | Potency (C33A) | Potency (CAOV3) | Potency (CASKI) | Potency (Es-2) | Potency (Hek293T) | Potency (JEG-3)
active: Potency (UISO) 42.8 µM

CC1=C(O)C(=O)C=C2C1=CC=C1[C@@]2(C)CC[C@@]2(C)[C@@H]3C[C@](C)(C(=O)O)CC[C@]3(C)CC[C@]12C
active: Potency (HaCat [1]) 2.64 µM | Potency (KB-3-1) 2.96 µM | Potency (NIH3T3 [2]) 3.32 µM | Potency (MCC-13) 4.18 µM | Potency (UISO) 3.72 µM

C[C@@H]1O[C@@H](O[C@@H]2C=C3CC[C@@H]4[C@@H](CC[C@]5(C)[C@H](c6ccc(=O)oc6)CC[C@@]45O)[C@@]3(C)CC2)[C@H](O)[C@H](O)[C@H]1O
active: Potency (HaCat [1]) 0.0469 µM | Potency (KB-3-1) 0.0264 µM | Potency (NIH3T3 [2]) 3.72 µM | Potency (MCC-13) 0.0372 µM | Potency (MKL-1) 0.105 µM | Potency (MKL-2) 0.132 µM | Potency (WaGa) 0.0418 µM

CCCCCCCCc1ccc(O)cc1
active: Potency (HaCat [1]) 24.6 µM | Potency (WaGa) 43.7 µM | Potency (C33A) 25.1 µM
inactive: max response (KB-3-1) -0.951% | Potency (MCC-13) | Potency (MCC-26) | Potency (CAOV3) | Potency (CASKI) | Potency (Es-2) | Potency (HeLa) | Potency (Hek293T) | Potency (JEG-3)

COc1cc2cc(c1Cl)N(C)C(=O)C[C@H](OC(=O)C(C)C)[C@]1(C)O[C@H]1[C@H](C)[C@@H]1C[C@@](O)(NC(=O)O1)[C@H](OC)C=CC=C(C)C2
active: Potency (KB-3-1) 0.332 µM
inactive: max response (HaCat [1]) -21.1% | max response (NIH3T3 [2]) -88.8% | Potency (MCC-13) | Potency (MCC-26) | Potency (MKL-1) | Potency (MKL-2) | Potency (UISO) | Potency (WaGa)

CC(=Cc1csc(C)n1)[C@@H]1C[C@H]2O[C@]2(C)CCC[C@H](C)[C@@H](O)[C@@H](C)C(=O)C(C)(C)[C@@H](O)CC(=O)O1
inactive: max response (HaCat [1]) -55% | max response (NIH3T3 [2]) -85.8% | Potency (MCC-13) | Potency (MKL-1) | Potency (MKL-2) | Potency (WaGa)
active: Potency (KB-3-1) 0.0001 µM

COCC1(CO)C(=O)C2CCN1CC2 (stereo not drawn)
inactive: outcome (HaCat [1]) | max response (KB-3-1) 3.43% | outcome (HACAT [4]) | Potency (MCC-13) | Potency (MCC-26)
active: Potency (MKL-1) 2.09 µM | Potency (WaGa) 1.32 µM

COc1cc([C@@H]2c3cc4c(cc3[C@@H](O)C3COC(=O)C32)OCO4)cc(OC)c1O (stereo partly drawn)
inactive: max response (HaCat [1]) 3.35%
active: Potency (KB-3-1) 0.0662 µM | Potency (NIH3T3 [2]) 0.132 µM | Potency (MKL-1) 2.35 µM | Potency (UISO) 0.0526 µM | Potency (WaGa) 0.0526 µM

CC(=Cc1csc(C)n1)[C@@H]1C[C@H]2O[C@@H]2CCC[C@H](C)[C@@H](O)[C@@H](C)C(=O)C(C)(C)[C@@H](O)CC(=O)O1
active: Potency (KB-3-1) 0.0004 µM
inactive: max response (HaCat [1]) -20.3% | max response (NIH3T3 [2]) -77% | Potency (MKL-1) | Potency (MKL-2) | Potency (UISO) | Potency (WaGa)

O=S(=O)(CC1CS1)c1ccc(Oc2ccccc2)cc1 (stereo not drawn)
active: Potency (MKL-1) 23.5 µM | Potency (MKL-2) 16.6 µM | Potency (WaGa) 20.9 µM
inactive: max response (HaCat [1]) 3.29% | max response (KB-3-1) 0.22% | max response (NIH3T3 [2]) -6.16% | Potency (MCC-13) | Potency (MCC-26)

CC(C)[C@H]1C(=O)N[C@H](CO)Cc2c[nH]c3cccc(c23)N1C
inactive: max response (HaCat [1]) -1.9% | max response (KB-3-1) 9.88% | max response (NIH3T3 [2]) -1.36% | Potency (MCC-13) | Potency (MCC-26) | Potency (MKL-1) | Potency (MKL-2) | Potency (WaGa)
